In PubChem BioAssay AID1403 (National Center for Advancing Translational Sciences (NCATS), 2008):
Records with an inconclusive call do not appear. Active and inactive are the calls of the source. Calls follow the shape of the dose curve; as a rule, active = well fitted curve in the direction sought with a large enough effect in the signal ratio; inconclusive = small, poorly fitted or top-dose-only effect, or a change in a side signal; inactive = no such curve, though single readings can be large or run the other way; the % refers to the signal ratio.

Molecular target: Follicle-stimulating hormone receptor (Homo sapiens) (UniProt P23945)
Test: Counterscreen for Agonists of Thyroid Stimulating Hormone Receptor: HTRF Activity in a Follicle Stimulating Hormone Receptor Cell Line
Settings: HEK293-FSHR cells, 30 min; series mostly up to 91.7 µM
Description: NIH Chemical Genomics Center [NCGC] NIH Molecular Libraries Screening Centers Network [MLSCN] MLSCN Grant: 1 X01 MH080680-01 PI Name: Dr. Marvin Gershengorn, NIH NCGC Assay Overview: Confirmation of Thyroid Stimulating Hormone Receptor Agonists TSH is an alpha/beta heterodimeric glycoprotein hormone secreted from the anterior pituitary gland which belongs to the glycoprotein hormone family. The actions of TSH are mediated by a seven-transmembrane receptor, which upon TSH binding couples preferentially to the G-alpha (s) protein (Gs), resulting in activation of adenylate cyclase and increase in cyclic adenosine 3', 5' monophosphate (cAMP). The TSH receptor (THSR) is mainly expressed in thyroid follicular cells and regulates their growth and function. […] In order to confirm specificity of the compounds to the TSHR, a confirmatory assay was conducted on a similar family member, the Follicle Stimulating Hormone (FSH) receptor, transfected into a HEK 293 cell line, using an orthogonal detection technology to measure cAMP stimulation: antibody-based Homogeneous Time Resolved Fluorescence (HTRF).
NCGC Assay Protocol Summary: Homogeneous Time Resolved Fluorescence (HTRF) cAMP Assay. […] Plates were measured using the Envision plate reader (PerkinElmer, Boston, MA) with excitation at 330 nm and emissions of 615 nm and 660 nm. […]

SMILES	outcome
C=CCN1C(=O)C2(C(C(=O)OC)=C(N)Oc3c2c(=O)oc2ccccc32)c2ccccc21 (configuration not stated)	inactive
CCOC(=O)C1=C(N)Oc2c(c(=O)oc3ccccc23)C12C(=O)N(C)c1ccccc12 (configuration not stated)	inactive
